Calls of active or inactive are those of the source. A call without a number means that no potency is given here. Calls follow the shape of the dose curve; as a rule, active = well fitted inhibition curve with a large enough effect; inconclusive = small, poorly fitted or top-dose-only effect; inactive = flat fitted curve, though single readings scatter.
biological target: Luciferin 4-monooxygenase (Photinus pyralis) (UniProt P08659); test: Primary firefly luciferase (FLuc) qHTS assay for identification of artifact compounds. (AID 1845220); conditions: purified firefly luciferase, luminescence, 5 min; series mostly up to 54.1 µM; also: nearly all actives have a fitted effect of over 60% in size
Source text: PI: Alexander Tropsha Ph.D.
UNC Eshelman School of Pharmacy
University of North Carolina, Chapel Hill, North Carolina
Hits from high-throughput screening (HTS) of chemical libraries are often false positives due to their interference with the assay detection technology. In response to this problem, we generated the largest publicly available library of chemical liabilities and developed a free webtool to predict HTS artifacts, both of which are described herein. More specifically, we generated, curated, and integrated HTS datasets for thiol reactivity, redox activity, and luciferase (firefly and nano) activity. Using these curated datasets, we developed and validated several Quantitative Structure-Interference Relationship (QSIR) models to predict nuisance behavior. […] These models were employed for virtual profiling of the National Center for Advancing Translational Science's (NCATS) in-house library, and 256 compounds for each assay were selected for the experimental validation of nuisance behavior. The BA for these external predictions ranged from 58 to 78% for compounds within the applicability domains of the models. […] The models developed in this study, along with aggregation models previously developed by our group (SCAM Detective) were implemented in "Liability Predictor," an online tool which may be used as part of chemical library design or for triaging HTS hits. Both the models and the curated datasets are publicly available at https://liability.mml.unc.edu/.
SEQUENCE No. (e.g., 1, 2, 3, etc.); […] (e.g., Cells, Incubation, Reagent, etc.); VALUE; DESCRIPTION.
1; Reagent; 3 uL; Luciferase substrate mixture.
2; Compounds and control; 16 nL; Kalypsis pin tool (Wako USA) equipped with a 1536-well pin head.
4; Reagent; 1 uL; Luciferase enzyme.
6; Detection; Luminescence, ViewLux microplate reader.
NOTES (numbers refer to Sequence numbers above)
1. 3 uL of luciferase substrate mixture containing D-luciferin and ATP (final concentrations of 10 uM and 10 uM, respectively) in assay buffer (10 mM Mg-acetate, 0.01% Tween-20, 0.05% bovine serum albumin, 50 mM Tris acetate, pH 7.6) was dispensed into all wells of a 1536-well assay plate (solid-bottom white plate; Greiner Bio One, Monroe, NC).
2. A Wako Pin-tool (Wako Automation, Richmond, VA) was used to transfer 16 nL of compounds (consisting of 7-plates in qHTS format, final concentration range 18.3 nM to 114 uM) or control PTC124 (final concentration range 1.22 nM to 40 uM).
3. 15 min. incubation at room temperature protected from light.
4. 1 uL of luciferase enzyme (final concentration 10 nM, Photinus pyralis luciferase) or buffer was dispensed for a final assay volume of 4 uL.
5. Plates were centrifuged (121xg, 15 seconds) and incubated for 5 minutes.
6. Samples were read for luminescence on a ViewLux CCD imager (PerkinElmer). Data were normalized to no-enzyme (0% activity) and no-inhibitor (DMSO; 100%) controls and the resulting percent inhibition data were fitted to a 4-parameter Hill equation using NCATS in-house software.
Potency is read from the fitted curve at half-maximal effect.

| Compound | Potency |
| --- | --- |
| C=CC(=O)Nc1ccc2ncnc(Nc3ccc(OCc4cccc(F)c4)c(Cl)c3)c2c1 | inactive |
| Cn1cc(-c2ccc3ncc(Cc4ccc5ncccc5c4)n3n2)cn1 | inactive |
| CC(C)C[C@H](NC(=O)[C@@H](NC(=O)c1cccc(-c2ccccc2)n1)[C@@H](C)O)B(O)O | inactive |
| C[C@H]1[C@@H](OC(=O)CCC(=O)O)O[C@@H]2O[C@@]3(C)CC[C@@H]4[C@H](C)CC[C@@H]1[C@@]24OO3 | inactive |
| CCOc1cc2c(c(F)c1OCC)C(=N)N(CC(=O)c1cc(N3CCOCC3)c(OC)c(C(C)(C)C)c1)C2 | inactive |
| CC(C)c1cc(C(C)C)c(CC(=O)NS(=O)(=O)Oc2c(C(C)C)cccc2C(C)C)c(C(C)C)c1 | inactive |
| c1cc(N[C@@H]2CCNC2)nc(-c2cnc3ccc(-c4cn[nH]c4)cn23)c1 | inactive |
| Cn1cnc2c(F)c(Nc3ccc(Br)cc3F)c(C(=O)NOCCO)cc21 | inactive |
| Nc1ccn(C2CO[C@H](CO)O2)c(=O)n1 (stereo not given in full) | inactive |
| Cc1cncc2cccc(S(=O)(=O)N3CCCN(C(=O)CN)C[C@@H]3C)c12 | inactive |
| C[C@H](O)[C@@H]1C(=O)N2C(C(=O)O)=C(S[C@@H]3CN[C@H](CNS(N)(=O)=O)C3)[C@@H](C)[C@@H]12 | inactive |
| COc1ccc(S(=O)(=O)Nc2cccnc2Nc2ccc(O)cc2)cc1 | inactive |
| FC(F)c1nc2ccccc2n1-c1nc(N2CCOCC2)nc(N2CCOCC2)n1 | inactive |
| N#Cc1c(C2CCNCC2)cc(-c2c(O)cccc2OCC2CC2)nc1N | inactive |
| COc1cc(CCc2cc(NC(=O)c3ccc(N4C[C@@H](C)N[C@@H](C)C4)cc3)n[nH]2)cc(OC)c1 | inactive |
| CCc1nc(-c2cccc(C)c2)c(-c2ccnc(NC(=O)c3ccccc3)c2)s1 | inactive |
| CCC[C@H]1C[C@H](C(=O)N[C@@H]([C@@H]2O[C@@H](SC)[C@@H](O)[C@@H](O)[C@@H]2O)[C@H](C)Cl)N(C)C1 | inactive |
| CCc1ccc(C(=O)Nc2cc(CN3CCN(C)CC3)cc(C(F)(F)F)c2)cc1C#Cc1cnc2ccnn2c1 | inactive |
| CC(C)n1cnc2c(NCCc3ccc(O)cc3)nc(-c3csc4ccccc34)nc21 | inactive |
| N[C@H]1CN(c2c(F)cc3c(=O)c(C(=O)O)cn(C4C[C@@H]4F)c3c2Cl)CC12CC2 (stereo not given in full) | inactive |

| Compound | Potency |
| --- | --- |
| CS(=O)(=O)N1CCc2c(-c3cnc(N)nc3)nc(N3CCOCC3)nc21 | inactive |
| Cc1ncc(-c2ccnc(Nc3ccc(S(C)(=O)=O)cc3)n2)n1C(C)C | inactive |
| Nc1ccc(C(=O)Nc2cccc(-c3nc(N4CCOCC4)c4oc5ncccc5c4n3)c2)cn1 | inactive |
| c1cncc(CN2CCC(n3ncc4c(N5CCOCC5)nc(-c5ccc6[nH]ccc6c5)nc43)CC2)c1 | inactive |
| Oc1cc(-c2nc(-c3ccccc3)[nH]c2-c2ccncc2)ccc1Cl | inactive |
| O=C(O)c1ccc(Nc2ncc3c(n2)-c2ccc(Cl)cc2C(c2c(F)cccc2F)=NC3)cc1 | inactive |
| CC(C)(N)c1ccc(-c2nc3ccccc3nc2-c2ccccc2)cc1 | inactive |
| O=C(Nc1ccc(Oc2ccnc3[nH]ccc23)c(F)c1)c1cccn(-c2ccc(F)cc2)c1=O | inactive |
| CC(O)(C#Cc1ccc2c(c1)N(c1nc(N)ncc1Cl)CC2)c1nccs1 (stereo not given) | inactive |
| C[C@@H](Cc1cc2c(c(C(N)=O)c1)N(CCCO)CC2)NCCOc1ccccc1OCC(F)(F)F | inactive |
| CN(C)CC(=O)N1CCC(c2ccc(NC(=O)c3ncc(C#N)[nH]3)c(C3=CCCCC3)c2)CC1 | inactive |
| CCOC(=O)[C@@H](N)Cc1ccc(-c2cc(O[C@H](c3ccc(Cl)cc3-n3ccc(C)n3)C(F)(F)F)nc(N)n2)cc1 | inactive |
| C[N+]1(C)[C@@H]2C[C@@H](OC(=O)C(O)(c3cccs3)c3cccs3)C[C@H]1[C@@H]1O[C@@H]12 | inactive |
| OCCNC1CCCc2c1[nH]c1ccc(-c3ccccc3)cc21 (stereo not given) | inactive |
| CN1CCc2c(c3ccccc3n2Cc2ccc(C(=O)NO)cc2)C1 | inactive |
| c1ccc2c(Oc3nc(Nc4ccc(N5CCOCC5)cc4)c4ncn(C5CCCCC5)c4n3)cccc2c1 | inactive |
| FC(F)(F)c1ccc(Nc2nc3ccc(Oc4ccnc(-c5ncc(C(F)(F)F)[nH]5)c4)cc3[nH]2)cc1 | inactive |
| O=C(Nc1cc2cc[nH]c2cn1)c1ccccc1 | 2.39 µM (active) |
| Cc1coc2c1C(=O)C(=O)c1c-2ccc2c(C)cccc12 | inactive |
| Cc1cnc(Nc2ccc(CN3CCOCC3)cc2)nc1Nc1cccc(S(=O)(=O)NC(C)(C)C)c1 | inactive |

From PubChem BioAssay (NCATS)
